Sampled rows, rich in hits. Any-hit rate of the full collection: about 20%.
CHX counter – Cycloheximide Counterscreen for Small Molecule Inhibitors of Shiga Toxin | cell reporter, cycloheximide protein synthesis inhibition counterscreen | max response, % | hit rate 12% among 300,000; in the data active = max response mostly above about 13%, no sharp cut-off; inactive = mostly below about 14%; also: read at 38.3 µM for the half of the compounds with a filed dose
Pf growth 96h – Primary qHTS for delayed death inhibitors of the malarial parasite plastid, 96 hour incubation. hit rate 6.9% among 320,000. Potency, µM (titrated, usually from 28.7 µM), usual class: inhibitors. P. falciparum luciferase reporter growth, 96 h. AID 504834, 2011
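Luminescence readout: decreased luciferase signal marks inhibited growth of reporter-expressing P. falciparum in infected red cells (2% hematocrit, 0.05% parasitemia final), exposed to compound two generations (96 h, 37 C, 5% CO2).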
Pf growth 48h – Primary qHTS for delayed death inhibitors of the malarial parasite plastid, 48 hour incubation | hit rate 5.9% among 310,000 | AID 504832, 2011 | P. falciparum luciferase growth in erythrocytes, 48 h | Potency, µM (titrated, usually from 28.7 µM), actives largely listed as inhibitors
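Luciferase-expressing P. falciparum in infected erythrocytes (2% hematocrit, 0.1% parasitemia final) in RPMI 1640/0.5% Albumax were exposed to compound for 48 hours at 37 C, 5% CO2; growth read as luminescence.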
Shiga inhibitor – A qHTS for Small Molecule Inhibitors of Shiga Toxin. Vero cells, Shiga toxin protein synthesis inhibition reporter. inhibition, % at 38.7 µM. hit rate 9.2% among 290,000. AID 2315, 2010; in the data active = inhibition mostly above about 28%, no sharp cut-off; inactive = mostly below about 43%
HCMV antiviral – qHTS Assay for inhibitors of the human cytomegalovirus (HCMV). HFF cells, HCMV-luciferase reporter, 72 h; stronger effect = lower value. activity change, negative = inhibition, % at 57.5 µM. hit rate 4.5% among 410,000. AID 1259415, 2018; in the data active = activity change below about -60%; inconclusive = no clear call, values can overlap the other calls; inactive = above about -39%
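Two-dose cell screen: HFF monolayers treated with compounds and infected with luciferase-expressing HCMV at 1 PFU/cell, 72 h at 37C, then lysed for luciferase measurement.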
Hits are given with their value; 0 = inactive; ? = inconclusive; - = no result given; [ ] = dose if it differs, or a comment. Unless noted, calls follow the shape of the dose curve; as a rule, active = well fitted inhibition curve with a large enough effect; inconclusive = small, poorly fitted or top-dose-only effect, or another doubt; inactive = no such curve, though single readings can be large or run the other way.

SMILES	CHX counter	Pf growth 96h	Pf growth 48h	Shiga inhibitor	HCMV antiviral
CCOc1ccc(-c2nnc(SCC(=O)c3ccccc3)n2-c2ccccc2)cc1	-	-	-	-	0
Cc1nc(C(C)NC(=O)CCc2nnc(Cc3c[nH]c4ccccc34)o2)cs1 (centres undefined)	0	4.7µM	0	0	0
CC1OC(=O)c2cc3ccccc3nc21 (centres undefined)	-	-	-	-	0
Cc1ccc(-c2cc(-c3ccc(C)cc3O)[nH]n2)cc1	41	0	0	51	0
CCc1ccc2oc(-c3cc(N=Cc4cccc(OC)c4O)ccc3O)nc2c1	29	-	0	104	-
COc1ccc(C(=O)O/N=C(\C)c2nccs2)cc1	26	0	0	0	0
O=C(Nc1cccnc1)c1cc2c(ccc3ccccc32)o1	57	0	0	40	-
CC1CCN(C(=O)C(=O)c2cn(CC(=O)N3CCCC3)c3ccccc23)CC1	0	0	0	0	0
Cn1nc([N+](=O)[O-])nc1Sc1cccc2cccnc12	0	0	?	0	?
COc1ccc(CC2C(=O)NC(C)C(=O)N(C)C3Cc4ccc(cc4)Oc4cc(ccc4O)CC(C(=O)NC(C)C(=O)NC(C)C(=O)N2C)N(C)C3=O)cc1 (centres undefined)	-	-	-	-	-101
CN(C)CCN(C(=O)c1ccc(S(=O)(=O)N(C)C)cc1)c1nc2cc3c(cc2s1)OCCO3	22	0	0	0	0
COc1ccc(CNc2nc(NCc3ccc(OC)cc3)n(C(=O)c3ccncc3)n2)cc1	0	0	0	0	0
N#Cc1ccc(OCC(=O)N2CCN(C(=O)c3ccco3)CC2)cc1	-	0	0	-	0
N#CC1=C(N)SC(N)=C(C#N)C1c1cccc(O)c1	0	?	0	0	0
CNC(=S)N(CCc1ccc(OC)c(OC)c1)Cc1cc2c(C)cc(C)cc2[nH]c1=O	0	11.7µM	?	0	0
Cc1ccc(-c2nc3ccccc3o2)cc1NC(=O)Cc1ccc(Cl)cc1	-	-	-	-	0
CC(C)(C)c1ccc(OCc2ccc(C(=O)N3CCOCC3)o2)cc1	54	0	?	115	-71
CCCCC(=O)NC(c1ccc([N+](=O)[O-])cc1)c1c(O)ccc2ccccc12 (centres undefined)	0	0	10µM	0	-99
O=C(CSc1nnc2n1CCCN2)c1ccc(Cl)cc1	0	0	0	0	0
CN(C)c1ccc(/C=C/C(=O)c2c(O)c3ccccc3oc2=O)cc1	0	0	0	0	0
COc1ccc(NC(=O)C2CC(c3cccc(Br)c3)=NO2)cc1OC (centres undefined)	0	10.4µM	0	-	0
CCN1C(=O)[C@@H]2[C@@H](c3ccc(-c4ccc(OC)cc4)cc3)N3CCCC[C@@]3(C(=O)OC)[C@@H]2C1=O	-	5.22µM	10.4µM	-	0
COCCn1c(-c2cccs2)nc2c(c(=O)c3ccccc3n2C)c1=O	0	?	?	0	-
Cc1[nH]c2ccccc2c1/C=N/NC(=O)c1cccc(Br)c1	26.4	0	0	0	-
CN(C)Cc1c(-c2ccc(Cl)cc2)nc2ccccn12	45.2	0	0	126.2	0
SMILES	CHX counter	Pf growth 96h	Pf growth 48h	Shiga inhibitor	HCMV antiviral
Cc1ccccc1NCN1C(=O)C2CCC(C)(C1=O)C2(C)C (centres undefined)	0	0	0	0	0
Cc1cc(C(=O)OCC(=O)N2CCN(C(=O)c3ccco3)CC2)c(C)n1-c1ccc(F)cc1	0	0	12µM	0	0
OC(c1ccc(F)cc1)c1nc(-c2ccc(Cl)cc2)cs1 (centres undefined)	-	-	-	-	-66
CC(C)(C)c1ccc(Cn2nnc3c(=O)[nH]c(C4CCCN(C(=O)Cc5cccs5)C4)nc32)cc1 (centres undefined)	0	5.2µM	?	0	0
Cc1noc(C)c1COC(=O)c1cccnc1SCC(=O)Nc1ccc2c(c1)OCO2	0	9.3µM	?	0	0
CC(=O)N1N=C(c2ccc(Cl)cc2)OC1c1ccc(C(C)C)cc1 (centres undefined)	30.4	0	0	109.9	0
C/C(=C\C(=O)N1CCc2ccccc21)C(=O)O	0	0	0	0	0
O=C(CN1CCN(c2nc(-c3ccc(Cl)cc3)cs2)CC1)NCc1ccco1	0	0	?	0	?
CC(C)(C)c1ccc(OCC(=O)NCCN2CCOCC2)cc1	0	0	0	0	0
COC(=O)c1sccc1-c1ccc(C(=O)Nc2cccc(Cl)c2)o1	0	0	0	51	0
CCS(=O)(=O)Nc1cccc(-c2nc3cccnc3s2)c1C	30	0	0	73	0
C[C@@H]1CN([C@@H](C)CO)C(=O)CCCn2cc(nn2)CO[C@H]1CN(C)C(=O)C1CCCCC1	-	-	-	-	0
O=C(Nc1ccc(Br)cc1)c1cccc(S(=O)(=O)Nc2ccc(Br)cc2)c1	0	-	-	0	-
COC(OC)c1ccnc(-c2ccc(OC(=O)c3ccc(F)cc3)cc2)n1	0	0	?	0	0
COc1ccc(C(=O)CN2C(=O)NC3(CCCc4ccccc43)C2=O)cc1OC (centres undefined)	0	1.3µM	8.3µM	0	0
COc1ccc(Nc2nnc(SC(C)C(=O)NC3CC3)s2)cc1 (centres undefined)	-	-	-	-	0
C[C@H]1[C@@H](NS(=O)(=O)c2cn(C)cn2)CC[C@@]23CCCN2C(=O)CCC[C@@H]13	-	-	-	-	-101.7
CS(=O)(=O)N1CCN(c2ncccn2)CC1	0	?	0	0	0
Cc1c(C(=O)NCCC2=CCCCC2)oc2ccc(S(=O)(=O)N3CCOCC3)cc12	0	0	12µM	0	-69
Cc1cccc2sc(NNC(=O)c3ccc(S(=O)(=O)N4CCCC(C)C4)cc3)nc12 (centres undefined)	0	0	0	0	-71.7
C=C[C@@H]1c2ccccc2N(S(=O)(=O)c2ccc(C)cc2)[C@H](c2ccccc2C(F)(F)F)C1(C#N)C#N	-	?	?	-	0
COc1ccc(OCC(O)CNC(=O)Nc2ccccc2)cc1 (centres undefined)	0	0	0	0	0
Cc1cc(C)c2c(c1)cc(C)c1nnc(SCC(=O)N3CCCc4ccccc43)n12	0	5.9µM	0	0	0
Cc1ccc2ccc[n+](Cc3ccccc3)c2c1	-	0.522µM	0.415µM	-	-82.0
Nc1c2c(=O)oc(-c3ccccc3)cc2nn1-c1ccccc1	38	0	0	115	0
SMILES	CHX counter	Pf growth 96h	Pf growth 48h	Shiga inhibitor	HCMV antiviral
CCCCn1c(=O)n(CC(=O)NCc2ccc(C)cc2)c(=O)c2c1nc(CO)n2CCC	0	4.1µM	?	0	?
COc1ccc(CCNC(=O)c2nnn(CC(=O)Nc3cccc(F)c3)c2N)cc1OC	0	0	0	0	0
CC(=O)c1ccc(OCCCC(=O)Nc2nnc(C3CC3)s2)cc1	-	-	-	-	0
CCOc1cccc(OCCCNCCCOC)c1	0	?	0	0	0
c1ccc(Cn2nnnc2C(c2ccncc2)N2CCOCC2)cc1 (centres undefined)	0	0.74µM	0	0	0
CC(=O)NC1=NC(=O)/C(=C/c2cc(C)n(-c3cccc(C(=O)O)c3)c2C)S1	0	?	0	0	0
CC(/C=C\C=C\c1ccccc1)=N\NC(=O)c1cncc(Br)c1	0	0.928µM	?	0	0
Cc1cc(N2CCC(C)CC2)nc(NCc2ccccc2)n1	0	7.4µM	10µM	0	-85
Cc1ccnc(NC(=O)CNC(=O)C23CC4CC(CC(C4)C2)C3)c1	-	0	0	-	0
COc1cccc(N/C(SCc2cccc([N+](=O)[O-])c2)=C(/C#N)C(N)=O)c1	0	0	?	0	0
CC1(C)C=Cc2cc3ccc(=O)oc3cc2O1	53	?	0	62	0

Bioassay records from PubChem BioAssay.
